This is an account of results in PubChem BioAssay (EPA / NIEHS).

As a reminder, the AC50 is the midpoint of the concentration-response curve, whichever way the signal moves.

Results filed as inconclusive are left out. Activity calls are given as the source filed them. How the source made its calls, unless noted: active means hit-call score of the fitted dose curve at least 0.9, where 1 is the maximum; inconclusive means response in the unintended direction; inactive means score below 0.9.

Experiment [1] addresses Estrogen receptor (Homo sapiens) (UniProt P03372). The experiment is described as follows: ATG_ERa_TRANS: Attagene TRANS-FACTORIAL HepG2 Assay for human Estrogen Receptor alpha (ERa) (AID 2282970). The settings on record: HepG2 Attagene TRANS ERa GAL4 reporter, mRNA. The gist of the method: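 Liver-derived HepG2 cells expressing chimeric nuclear receptor-Gal4 proteins from transient transfection were exposed for 24 hours. Gain of reporter mRNA signal versus DMSO, read by capillary electrophoresis of FAM-labelled PCR products, was recorded.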

Experiment [2] concerns the target X-box-binding protein 1 (Homo sapiens) (UniProt P17861). The experiment is described as follows: ATG_Xbp1_CIS: Attagene CIS-FACTORIAL HepG2 Assay for human X-box Binding Protein 1 (XBP1) (AID 2282972; active means hit-call score of the fitted dose curve at least 0.9, where 1 is the maximum; inactive means score below 0.9). The settings on record: HepG2 XBP1 cis-element reporter, Attagene multiplex; actives raise or lower the signal. In short, it runs like this:
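Multiplexed cis-reporter readout in transfected HepG2 liver cells. Exposure lasted 24 hours. Activity in either direction was fitted against DMSO as negative control and baseline.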

For experiment [3], the target named is Androgen receptor (Homo sapiens) (UniProt P10275). The experiment can be described thus: ATG_AR_TRANS: Attagene TRANS-FACTORIAL HepG2 Assay for human Androgen Receptor (AR) (AID 2282973). The settings on record: HepG2 Attagene TRANS-FACTORIAL AR reporter transcription. The gist of the method: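 Steps: transfect HepG2 with multiple GAL4-UAS reporter transcription units (TRANS format, exogenous NR-Gal4 protein); dose 24 h; isolate RNA, reverse-transcribe, PCR-amplify, FAM-label, HpaI-digest; resolve by capillary electrophoresis. Positive direction vs DMSO.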
Sequence of Androgen receptor (Homo sapiens) (P10275 whole entry, looked up, the tested form may be a part): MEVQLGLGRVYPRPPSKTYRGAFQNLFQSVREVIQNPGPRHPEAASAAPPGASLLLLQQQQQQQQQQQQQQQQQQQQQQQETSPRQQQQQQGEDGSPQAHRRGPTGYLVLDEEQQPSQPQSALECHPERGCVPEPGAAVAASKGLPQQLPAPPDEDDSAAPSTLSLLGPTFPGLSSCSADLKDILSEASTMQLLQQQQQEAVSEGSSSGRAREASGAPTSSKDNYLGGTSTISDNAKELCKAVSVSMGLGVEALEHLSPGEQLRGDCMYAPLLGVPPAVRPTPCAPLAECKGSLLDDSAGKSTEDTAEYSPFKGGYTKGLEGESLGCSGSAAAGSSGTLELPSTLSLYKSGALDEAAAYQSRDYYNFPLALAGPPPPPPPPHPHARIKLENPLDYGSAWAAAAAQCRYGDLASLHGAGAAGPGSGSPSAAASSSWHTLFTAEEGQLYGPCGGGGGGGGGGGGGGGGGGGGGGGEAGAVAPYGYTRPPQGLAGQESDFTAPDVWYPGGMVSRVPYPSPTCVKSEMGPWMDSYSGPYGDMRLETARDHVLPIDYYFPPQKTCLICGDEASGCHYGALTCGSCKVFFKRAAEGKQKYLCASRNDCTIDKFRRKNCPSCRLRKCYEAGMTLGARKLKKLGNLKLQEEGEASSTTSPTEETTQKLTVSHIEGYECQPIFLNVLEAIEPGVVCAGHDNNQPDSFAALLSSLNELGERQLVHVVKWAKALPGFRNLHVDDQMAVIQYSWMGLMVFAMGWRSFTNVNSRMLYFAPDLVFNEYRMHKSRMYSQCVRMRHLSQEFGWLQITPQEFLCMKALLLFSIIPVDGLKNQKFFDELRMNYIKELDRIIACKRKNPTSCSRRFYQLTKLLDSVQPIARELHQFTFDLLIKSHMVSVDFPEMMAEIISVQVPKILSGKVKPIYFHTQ

Experiment [4] addresses Bile acid receptor (Homo sapiens) (UniProt Q96RI1). The experiment can be described thus: ATG_FXR_TRANS: Attagene TRANS-FACTORIAL HepG2 Assay for Farnesoid X Receptor (FXR) (AID 2282979).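 Further: hits raise reporter mRNA above DMSO so AC50 marks FXR activation.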 The settings on record: HepG2 Attagene TRANS FXR-GAL4 reporter transcription. In short, it runs like this:
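Transient transfection of HepG2 with multiplexed GAL4-UAS reporter units; exogenous FXR-GAL4 chimera. Dose 24 h → TriZol RNA → oligo(dT) RT → PCR, 6-FAM primer extension, HpaI cut → CE. Gain vs DMSO.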

The nature of experiment [5]: ATG_M_06_TRANS: Attagene TRANS-FACTORIAL HepG2 Assay for M06 Transcription Factor (Internal Marker) (AID 2282983).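 Further: reporter transcript level by RT-PCR then capillary electrophoresis fluorescence.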 The settings on record: HepG2 Attagene TRANS M06 internal marker reporter. The gist of the method:
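Background control endpoint: reporter mRNA from transiently transfected HepG2 after 24 h dosing, detected by RT-PCR with capillary electrophoresis fluorescence. Analysed for gain versus DMSO.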

Experiment [6] is described as follows: ATG_M_32_TRANS: Attagene TRANS-FACTORIAL HepG2 Assay for M32 Transcription Factor (Internal Marker) (AID 2282984).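 Further: transcript level of a background control reporter unit measured by RT-PCR and capillary electrophoresis.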 The settings on record: HepG2 Attagene TRANS M32 internal marker reporter. The gist of the method:
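Fluorescence-detected mRNA induction, HepG2 liver cells, 24 h after dosing. Multiple GAL4-UAS reporter units introduced by transient transfection; background-control endpoint analysed for gain of signal against DMSO.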

Experiment [7] addresses Transcriptional activator Myb (Homo sapiens) (UniProt P10242). The experiment is described as follows: ATG_Myb_CIS: Attagene CIS-FACTORIAL HepG2 Assay for human Myeloblastosis (Myb) Proto-Oncogene Transcription Factor (AID 2282986; active means hit-call score of the fitted dose curve at least 0.9, where 1 is the maximum; inactive means score below 0.9). The settings on record: HepG2 Attagene CIS-FACTORIAL Myb reporter transcription; actives raise or lower the signal. In short, it runs like this: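 Reporter mRNA is quantified by RT-PCR and capillary electrophoresis 24 h after dosing HepG2 cells transfected with cis-regulated reporter units, which track endogenous transcription factor activity. Gain and loss of signal are fitted versus DMSO baseline.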

In experiment [8] the target is Nuclear respiratory factor 1 (Homo sapiens) (UniProt Q16656). The experiment can be described thus: ATG_NRF1_CIS: Attagene CIS-FACTORIAL HepG2 Assay for human Nuclear Respiratory Factor 1 (NRF1) Orphan Gene (AID 2282987; active means hit-call score of the fitted dose curve at least 0.9, where 1 is the maximum; inactive means score below 0.9). The settings on record: HepG2 NRF1 cis-element reporter, Attagene multiplex; actives raise or lower the signal. The gist of the method:
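Endogenous NRF1-driven reporter transcription in transfected HepG2 cells after 24 h treatment. Readout: RT-PCR products, 6-FAM labelled and resolved by capillary electrophoresis; changes fitted both directions relative to DMSO.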

Experiment [9] is described as follows: ATG_NFI_CIS: Attagene CIS-FACTORIAL HepG2 Assay for human Nuclear Factor I (NFI) (AID 2282989; active means hit-call score of the fitted dose curve at least 0.9, where 1 is the maximum; inactive means score below 0.9). The settings on record: HepG2 cis-regulatory reporter, NFI response element transcription; actives raise or lower the signal. The gist of the method: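 Cells: human liver HepG2, transiently transfected with promoter-regulated reporter transcription units. Exposure 24 h. Detection: fluorescent RT-PCR products separated by capillary electrophoresis, normalised to DMSO negative control.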

The target of experiment [10] is Myc proto-oncogene protein (Homo sapiens) (UniProt P01106). The experiment is described as follows: ATG_Myc_CIS: Attagene CIS-FACTORIAL HepG2 Assay for human Myelocytomatosis (Myc) Proto-Oncogene Transcription Factor (AID 2282990; active means hit-call score of the fitted dose curve at least 0.9, where 1 is the maximum; inactive means score below 0.9). The settings on record: HepG2, Attagene cis-reporter transcription factor activity; actives raise or lower the signal. The gist of the method:
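HepG2 cells transiently transfected with multiple cis-promoter-driven reporter transcription units, so endogenous TF activity is read. After 24 h compound exposure, reporter mRNA was quantified by RT-PCR, 6-FAM labelling, HpaI digestion and capillary electrophoresis; bidirectional fit versus DMSO.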

A short description of experiment [11]: ATG_GAL4_TRANS: Attagene TRANS-FACTORIAL HepG2 Assay for GAL4 (Internal Marker) (AID 2282976). The settings on record: HepG2 Attagene TRANS GAL4 internal marker reporter. In short, it runs like this: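 First, HepG2 cells were transfected with reporter units under GAL4-UAS control. Next, they were treated with chemical for 24 h. Finally, RNA was reverse-transcribed, PCR-amplified, FAM-labelled and resolved by capillary electrophoresis, with induction scored against DMSO.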

Experiment [12] has as its target Hepatocyte nuclear factor 4-alpha (Homo sapiens) (UniProt P41235). The experiment is described as follows: ATG_HNF4a_TRANS: Attagene TRANS-FACTORIAL HepG2 Assay for human Hepatocyte Nuclear Factor 4 alpha (HNF4a) (AID 2282982). The settings on record: HepG2 HNF4a transactivation reporter, mRNA readout. The gist of the method: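 Using HepG2 liver cells transfected with GAL4-UAS reporter units, chemical-induced mRNA increases were assessed after 24 hours. Fluorescent RT-PCR fragments were separated by capillary electrophoresis and compared with DMSO negative controls.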

Experiment [13] addresses Nuclear receptor subfamily 4 group A member 2 (Homo sapiens) (UniProt P43354). The experiment can be described thus: ATG_NURR1_TRANS: Attagene TRANS-FACTORIAL HepG2 Assay for human Nuclear Receptor Related Protein 1 (NURR1) (AID 2282985). The settings on record: HepG2 Attagene TRANS reporter, mRNA readout. The gist of the method:
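Chimeric NR-Gal4 proteins were expressed in human HepG2 cells bearing GAL4-UAS reporter units, and induced reporter mRNA was quantified 24 h post-dosing by RT-PCR and capillary electrophoresis.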

The nature of experiment [14]: ATG_M_19_TRANS: Attagene TRANS-FACTORIAL HepG2 Assay for M19 Transcription Factor (Internal Marker) (AID 2282974). The settings on record: HepG2 Attagene TRANS-FACTORIAL M19 internal marker reporter. In short, it runs like this:
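Background-control readout: after 24 h chemical exposure of transfected HepG2 carrying GAL4-driven reporter units, RNA was reverse-transcribed, amplified, fluorescently labeled and sized by capillary electrophoresis; gain-of-signal fit against DMSO.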

Experiment [15] addresses Oxysterols receptor LXR-alpha (Homo sapiens) (UniProt Q13133). The experiment is described as follows: ATG_LXRa_TRANS: Attagene TRANS-FACTORIAL HepG2 Assay for human Liver X Receptor alpha (LXRa) (AID 2282980). The settings on record: HepG2 Attagene TRANS reporter, LXRa transactivation. In short, it runs like this:
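Transfect HepG2 with GAL4-UAS multiplex reporter constructs (TRANS format, chimeric receptor-GAL4); treat 24 h; extract RNA, reverse-transcribe, PCR-amplify, FAM-label, HpaI-digest; resolve fragments by capillary electrophoresis. Upward response vs DMSO.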

Experiment [16] deals with Oxysterols receptor LXR-beta (Homo sapiens) (UniProt P55055). The experiment is described as follows: ATG_LXRb_TRANS: Attagene TRANS-FACTORIAL HepG2 Assay for human Liver X Receptor beta (LXRb) (AID 2282981). The settings on record: HepG2 Attagene TRANS GAL4-LXRb reporter, mRNA. The gist of the method: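 Liver-derived HepG2 cells transfected with Gal4-responsive reporters were dosed for 24 h. Activation was scored as rise in reporter mRNA, by RT-PCR and capillary electrophoresis, above DMSO baseline.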

Experiment [17] addresses Steroid hormone receptor ERR1 (Homo sapiens) (UniProt P11474). The experiment is described as follows: ATG_ERRa_TRANS: Attagene TRANS-FACTORIAL HepG2 Assay for human Estrogen-Related Receptor alpha (ERRa) (AID 2282971). The settings on record: HepG2 Attagene TRANS reporter, ERRa transactivation. In short, it runs like this: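 Reporter transcript induction was quantified by RT-PCR and capillary electrophoresis of FAM-labelled, HpaI-cut products after 24 h treatment of HepG2 cells carrying transiently transfected GAL4-UAS reporter units and an exogenous ERRa-Gal4 fusion; activity scored as increase over DMSO.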

For experiment [18], the target named is Glucocorticoid receptor (Homo sapiens) (UniProt P04150). The experiment is described as follows: ATG_GR_TRANS: Attagene TRANS-FACTORIAL HepG2 Assay for human Glucocorticoid Receptor (GR) (AID 2282978).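 Further: activators score as hits since higher reporter transcript over DMSO is fitted.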 The settings on record: HepG2 Attagene TRANS GR reporter, mRNA transcription. The gist of the method:
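Readout is reporter transcript from a chimeric GR-Gal4 acting on GAL4-UAS in transfected human HepG2 liver cells after 24 h exposure, quantified by RT-PCR and capillary electrophoresis. Activation fitted upward against DMSO.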

Sequence of Hepatocyte nuclear factor 4-alpha (Homo sapiens) (P41235 whole entry, looked up, the tested form may be a part): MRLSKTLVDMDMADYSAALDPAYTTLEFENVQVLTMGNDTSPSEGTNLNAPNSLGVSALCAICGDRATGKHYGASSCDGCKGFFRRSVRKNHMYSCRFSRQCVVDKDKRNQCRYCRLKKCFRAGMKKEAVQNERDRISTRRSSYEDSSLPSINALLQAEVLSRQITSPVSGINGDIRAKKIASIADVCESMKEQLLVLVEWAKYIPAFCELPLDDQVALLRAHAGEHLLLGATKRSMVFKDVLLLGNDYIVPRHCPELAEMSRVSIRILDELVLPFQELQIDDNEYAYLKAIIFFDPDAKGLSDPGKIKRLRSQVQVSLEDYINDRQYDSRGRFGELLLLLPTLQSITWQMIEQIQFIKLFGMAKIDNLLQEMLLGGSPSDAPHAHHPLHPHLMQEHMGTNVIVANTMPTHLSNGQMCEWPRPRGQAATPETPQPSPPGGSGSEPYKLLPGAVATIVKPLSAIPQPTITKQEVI
Sequence of X-box-binding protein 1 (Homo sapiens) (P17861 whole entry, looked up): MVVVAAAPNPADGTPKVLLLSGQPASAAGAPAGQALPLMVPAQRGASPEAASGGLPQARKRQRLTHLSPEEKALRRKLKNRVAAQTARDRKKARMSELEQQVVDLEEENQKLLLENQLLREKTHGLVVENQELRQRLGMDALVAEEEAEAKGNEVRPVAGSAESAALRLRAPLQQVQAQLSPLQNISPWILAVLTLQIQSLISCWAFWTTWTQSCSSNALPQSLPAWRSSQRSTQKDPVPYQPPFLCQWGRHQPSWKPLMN
Sequence of Transcriptional activator Myb (Homo sapiens) (P10242 whole entry, looked up): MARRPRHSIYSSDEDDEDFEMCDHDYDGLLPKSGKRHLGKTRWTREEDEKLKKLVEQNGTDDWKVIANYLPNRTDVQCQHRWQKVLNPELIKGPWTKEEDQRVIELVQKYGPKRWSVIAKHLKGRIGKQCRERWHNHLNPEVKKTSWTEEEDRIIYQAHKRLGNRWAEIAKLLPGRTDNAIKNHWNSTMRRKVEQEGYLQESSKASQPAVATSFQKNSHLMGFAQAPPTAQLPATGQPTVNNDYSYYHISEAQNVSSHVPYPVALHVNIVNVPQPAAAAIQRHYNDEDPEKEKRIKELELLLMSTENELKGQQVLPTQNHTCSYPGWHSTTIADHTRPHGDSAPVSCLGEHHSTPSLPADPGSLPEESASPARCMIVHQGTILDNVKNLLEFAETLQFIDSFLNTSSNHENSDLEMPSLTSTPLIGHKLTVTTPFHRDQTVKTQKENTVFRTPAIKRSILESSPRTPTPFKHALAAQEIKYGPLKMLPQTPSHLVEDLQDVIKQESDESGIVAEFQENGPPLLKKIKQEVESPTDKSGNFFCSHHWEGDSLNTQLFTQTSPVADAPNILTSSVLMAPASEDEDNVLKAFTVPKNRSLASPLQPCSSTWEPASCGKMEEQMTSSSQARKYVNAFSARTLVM
Sequence of Nuclear receptor subfamily 4 group A member 2 (Homo sapiens) (P43354 whole entry, looked up, the tested form may be a part): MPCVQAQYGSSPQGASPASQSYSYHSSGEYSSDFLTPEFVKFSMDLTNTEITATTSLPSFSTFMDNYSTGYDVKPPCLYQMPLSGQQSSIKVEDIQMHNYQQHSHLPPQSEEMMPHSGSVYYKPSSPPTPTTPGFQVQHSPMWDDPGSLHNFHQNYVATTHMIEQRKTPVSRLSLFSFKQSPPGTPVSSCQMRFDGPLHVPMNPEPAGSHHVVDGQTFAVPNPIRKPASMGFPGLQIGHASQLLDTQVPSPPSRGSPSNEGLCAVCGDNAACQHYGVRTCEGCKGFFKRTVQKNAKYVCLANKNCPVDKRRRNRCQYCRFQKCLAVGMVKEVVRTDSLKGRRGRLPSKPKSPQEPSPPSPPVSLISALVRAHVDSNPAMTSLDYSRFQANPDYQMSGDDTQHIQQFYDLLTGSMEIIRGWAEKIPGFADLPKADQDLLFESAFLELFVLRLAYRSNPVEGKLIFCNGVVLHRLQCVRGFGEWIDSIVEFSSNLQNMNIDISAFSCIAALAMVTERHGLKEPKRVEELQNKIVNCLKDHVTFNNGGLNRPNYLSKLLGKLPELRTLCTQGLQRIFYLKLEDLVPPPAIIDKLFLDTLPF
Sequence of Bile acid receptor (Homo sapiens) (Q96RI1 whole entry, looked up, the tested form may be a part): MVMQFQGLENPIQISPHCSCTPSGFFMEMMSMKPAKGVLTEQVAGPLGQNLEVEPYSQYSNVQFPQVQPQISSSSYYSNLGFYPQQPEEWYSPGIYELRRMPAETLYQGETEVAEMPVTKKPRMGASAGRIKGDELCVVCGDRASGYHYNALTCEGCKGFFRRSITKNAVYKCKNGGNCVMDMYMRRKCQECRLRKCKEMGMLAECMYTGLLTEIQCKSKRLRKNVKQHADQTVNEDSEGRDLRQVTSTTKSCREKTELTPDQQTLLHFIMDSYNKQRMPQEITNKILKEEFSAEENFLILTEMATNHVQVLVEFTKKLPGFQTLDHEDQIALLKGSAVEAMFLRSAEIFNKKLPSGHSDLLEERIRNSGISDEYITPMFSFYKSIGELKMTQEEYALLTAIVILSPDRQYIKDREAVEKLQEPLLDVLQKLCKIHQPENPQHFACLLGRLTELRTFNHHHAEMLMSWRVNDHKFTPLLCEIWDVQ
Sequence of Oxysterols receptor LXR-alpha (Homo sapiens) (Q13133 whole entry, looked up, the tested form may be a part): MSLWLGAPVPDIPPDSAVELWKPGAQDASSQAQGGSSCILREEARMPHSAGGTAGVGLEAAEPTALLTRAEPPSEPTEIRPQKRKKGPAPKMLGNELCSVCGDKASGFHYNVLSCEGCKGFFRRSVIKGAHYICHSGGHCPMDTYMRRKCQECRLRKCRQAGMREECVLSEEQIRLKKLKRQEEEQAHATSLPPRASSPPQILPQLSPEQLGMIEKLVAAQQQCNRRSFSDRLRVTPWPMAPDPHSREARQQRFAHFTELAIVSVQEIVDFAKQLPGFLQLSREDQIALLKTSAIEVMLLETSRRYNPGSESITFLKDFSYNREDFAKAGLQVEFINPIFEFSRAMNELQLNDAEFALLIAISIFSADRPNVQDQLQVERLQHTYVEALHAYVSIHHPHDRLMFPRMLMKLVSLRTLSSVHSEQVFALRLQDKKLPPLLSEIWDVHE
Sequence of Nuclear respiratory factor 1 (Homo sapiens) (Q16656 whole entry, looked up): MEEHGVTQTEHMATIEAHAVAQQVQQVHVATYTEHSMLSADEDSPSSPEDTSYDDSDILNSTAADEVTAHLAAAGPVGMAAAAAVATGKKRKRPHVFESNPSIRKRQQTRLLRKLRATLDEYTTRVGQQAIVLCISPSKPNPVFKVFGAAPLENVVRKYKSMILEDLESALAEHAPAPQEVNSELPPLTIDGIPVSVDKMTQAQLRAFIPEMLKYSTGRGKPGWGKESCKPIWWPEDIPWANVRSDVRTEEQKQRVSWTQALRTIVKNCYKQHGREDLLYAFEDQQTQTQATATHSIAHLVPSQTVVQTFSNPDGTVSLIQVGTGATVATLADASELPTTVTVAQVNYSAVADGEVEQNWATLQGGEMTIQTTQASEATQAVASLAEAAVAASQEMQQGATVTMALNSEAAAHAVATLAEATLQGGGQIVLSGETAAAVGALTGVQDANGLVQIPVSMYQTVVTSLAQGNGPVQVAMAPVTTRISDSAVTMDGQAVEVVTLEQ
Sequence of Myc proto-oncogene protein (Homo sapiens) (P01106 whole entry, looked up): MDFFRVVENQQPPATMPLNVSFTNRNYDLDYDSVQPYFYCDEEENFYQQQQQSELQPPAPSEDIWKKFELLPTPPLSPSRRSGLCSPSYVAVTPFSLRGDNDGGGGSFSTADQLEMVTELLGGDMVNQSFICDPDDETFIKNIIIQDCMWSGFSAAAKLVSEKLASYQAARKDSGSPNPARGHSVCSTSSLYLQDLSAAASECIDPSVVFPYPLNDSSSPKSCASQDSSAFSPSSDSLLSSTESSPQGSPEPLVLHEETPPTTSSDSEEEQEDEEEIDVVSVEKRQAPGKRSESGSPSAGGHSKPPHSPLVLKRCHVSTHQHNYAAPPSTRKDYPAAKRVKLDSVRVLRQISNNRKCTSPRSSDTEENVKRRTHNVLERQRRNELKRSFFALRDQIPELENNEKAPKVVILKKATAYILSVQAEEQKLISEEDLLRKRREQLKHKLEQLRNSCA

In the case of `O=S1(=O)OC(c2cc(Br)c(O)c(Br)c2)(c2cc(Br)c(O)c(Br)c2)c2ccccc21`, the result in experiment [1], in [2], in experiment [3], in [4], in [5] and in experiment [6] was inactive. The call in experiment [7], in [8], in [9] and in experiment [10] was inactive.
On to `CC(=O)C(F)(F)C(F)(F)F`, for which the outcome in experiment [1], in experiment [2], in experiment [3], in [11], in experiment [4] and in experiment [5] was inactive. The outcome in experiment [7], in experiment [8], in experiment [9] and in experiment [10] was inactive.
With `O=NN1CCCCCC1`, the outcome in [1], in experiment [2], in [3], in [11], in [4] and in experiment [12] was inactive. Moreover, the compound was classed as inactive in experiment [5], in [6], in experiment [13], in experiment [7], in experiment [8] and in experiment [9]. Moreover, the call in experiment [10] was inactive.
`CN(C)CCN(C)C`: the call in [1], in [2], in experiment [14], in [4], in experiment [15] and in experiment [16] was inactive. Also, the call in [6], in [13], in [7], in experiment [8], in experiment [9] and in experiment [10] was inactive.
For `O=[N+]([O-])c1cc([As](=O)(O)O)ccc1O`, the compound was classed as inactive in experiment [1], in experiment [17], in [2], in experiment [11], in experiment [15] and in experiment [5]. The outcome in [6], in experiment [7], in experiment [8], in experiment [9] and in [10] was inactive.
In the case of `O=C(Cc1ccccc1)OCCc1ccccc1`, the result in experiment [1], in [2], in experiment [11], in experiment [18], in experiment [6] and in experiment [7] was inactive. Besides, the call in experiment [8], in experiment [9] and in experiment [10] was inactive.
For the compound `Nc1ccc(Br)cc1`, the outcome in experiment [1], in experiment [2], in experiment [14], in experiment [11], in experiment [4] and in experiment [15] was inactive. The compound was called inactive in [16], in [6], in experiment [13], in experiment [7], in [9] and in experiment [10]. Moreover, the AC50 in experiment [18] was 100 µM (active).
Turning to `CCCCN(CCCC)C(=S)[S-].CCCCN(CCCC)C(=S)[S-].[Ni+2]`, the call in experiment [1], in [2], in [14], in experiment [11], in experiment [15] and in experiment [12] was inactive. Further, the result in [5], in experiment [6], in experiment [7], in [8], in experiment [9] and in experiment [10] was inactive.
Consider `CCOP(=O)(OCC)OC(=CCl)c1ccc(Cl)cc1Cl`, for which, in [1], the half-maximal activity concentration (AC50) was 26 µM (active). For the same compound, the outcome in experiment [2], in experiment [14], in [11], in experiment [6], in experiment [7] and in [8] was inactive. Also, the compound was classed as inactive in [9] and in [10].
In the case of `O=C(CCl)Nc1ccccc1`, the compound was classed as inactive in experiment [1], in [3], in experiment [15], in experiment [12], in experiment [5] and in experiment [6]. Also, the compound was classed as inactive in experiment [10]. Besides, the concentration at half-maximal activity (AC50) is 22 µM (active) in experiment [2], 100 µM (active) in [7], 35.2 µM (active) in [8] and 26.9 µM (active) in experiment [9].
In the case of `C=C(C)[C@@H]1CC=C(C=O)CC1`, the compound was called inactive in experiment [1], in experiment [17], in [2], in experiment [4], in experiment [15] and in [5]. For the same compound, the outcome in [7], in [8], in [9] and in experiment [10] was inactive.
